# According to article PMC7862700, “An all-to-all approach to the identification of sequence-specific readers for epigenetic DNA modifications on cytosine”:
# Experiments:
# Experiment in all cases: DAPPL (digital affinity profiling via proximity ligation, sequencing); 10 mM Tris-HCl pH 7.5, 50 mM NaCl, 1 mM DTT, 4% glycerol, room temperature, 30 min; GST-TFs on glutathione beads, 16-mer random dsDNA library, 0.1% formaldehyde crosslink after washing; high values mean tight binding
# FEV = biological target: T1, FEV (Homo sapiens, UniProt Q99581 1-238); conditions: protein: recombinant; tags: N-terminal GST; dsDNA, one strand shown
# T1 sequence: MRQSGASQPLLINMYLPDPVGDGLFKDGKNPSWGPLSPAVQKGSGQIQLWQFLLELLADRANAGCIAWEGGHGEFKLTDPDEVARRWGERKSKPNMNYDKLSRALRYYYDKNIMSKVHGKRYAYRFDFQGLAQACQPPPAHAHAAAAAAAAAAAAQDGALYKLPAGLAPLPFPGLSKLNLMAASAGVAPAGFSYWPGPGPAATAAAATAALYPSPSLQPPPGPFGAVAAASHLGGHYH
# Summary of the method: (§1)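 Beads coated with glutathione captured GST-fused human transcription factors that had been expressed in yeast, and the factors were then given DNA barcodes and pooled with a tag-only sample. The pools were incubated with 200 nmole of a random double-stranded 16-mer DNA library in Tris/NaCl/DTT/glycerol buffer for 30 min at room temperature, washed, crosslinked with 0.1% formaldehyde and proximity-ligated with BsaI/T4 ligase at 37 °C for 1 h. PCR amplification and Illumina NextSeq500 sequencing came last. Binding signal is each hexamer's read frequency for a factor divided by its frequency for the tag-only sample.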
# ETV5 = ETV5 (Homo sapiens, UniProt P41161 1-510); conditions: protein: recombinant; tags: N-terminal GST; dsDNA, one strand shown
# Chain of ETV5 (P41161 whole entry): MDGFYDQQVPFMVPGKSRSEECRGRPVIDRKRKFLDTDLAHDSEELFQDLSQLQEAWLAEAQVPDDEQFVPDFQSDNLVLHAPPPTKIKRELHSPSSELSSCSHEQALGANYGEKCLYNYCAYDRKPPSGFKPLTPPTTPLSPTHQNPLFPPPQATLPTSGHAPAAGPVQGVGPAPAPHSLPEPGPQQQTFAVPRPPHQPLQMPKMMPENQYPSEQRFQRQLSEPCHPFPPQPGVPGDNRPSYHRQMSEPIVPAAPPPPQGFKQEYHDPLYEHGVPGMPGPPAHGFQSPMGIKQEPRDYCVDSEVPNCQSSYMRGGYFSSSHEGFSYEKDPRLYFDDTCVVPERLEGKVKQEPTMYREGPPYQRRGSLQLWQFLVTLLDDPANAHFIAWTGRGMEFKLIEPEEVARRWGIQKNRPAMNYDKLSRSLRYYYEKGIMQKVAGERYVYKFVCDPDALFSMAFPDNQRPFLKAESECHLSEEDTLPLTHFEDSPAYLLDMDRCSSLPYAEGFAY
# Summary of the method: as §1
# HSF1 = HSF1 (Homo sapiens, UniProt Q00613 1-529); conditions: protein: recombinant; tags: N-terminal GST; chain copies: 3; dsDNA, one strand shown
# Chain of HSF1 (Q00613 whole entry): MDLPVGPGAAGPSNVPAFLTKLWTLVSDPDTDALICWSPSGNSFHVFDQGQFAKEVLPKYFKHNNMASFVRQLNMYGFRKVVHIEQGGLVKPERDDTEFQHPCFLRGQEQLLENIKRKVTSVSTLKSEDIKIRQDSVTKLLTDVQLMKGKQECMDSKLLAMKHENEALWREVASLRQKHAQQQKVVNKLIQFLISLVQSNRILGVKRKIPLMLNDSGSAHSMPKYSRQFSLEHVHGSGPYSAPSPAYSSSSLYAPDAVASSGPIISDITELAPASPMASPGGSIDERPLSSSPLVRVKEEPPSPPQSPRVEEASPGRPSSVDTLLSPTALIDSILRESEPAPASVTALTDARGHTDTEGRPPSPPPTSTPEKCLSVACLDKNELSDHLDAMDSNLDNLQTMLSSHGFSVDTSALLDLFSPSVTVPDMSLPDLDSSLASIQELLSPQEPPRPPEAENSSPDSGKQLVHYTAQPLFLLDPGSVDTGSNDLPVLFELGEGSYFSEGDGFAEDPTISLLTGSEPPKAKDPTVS
# Summary of the method: as §1
# SPIC = biological target: T2, SPIC (Homo sapiens, UniProt Q8N5J4 1-248); conditions: protein: recombinant; tags: N-terminal GST; dsDNA, one strand shown
# T2 sequence: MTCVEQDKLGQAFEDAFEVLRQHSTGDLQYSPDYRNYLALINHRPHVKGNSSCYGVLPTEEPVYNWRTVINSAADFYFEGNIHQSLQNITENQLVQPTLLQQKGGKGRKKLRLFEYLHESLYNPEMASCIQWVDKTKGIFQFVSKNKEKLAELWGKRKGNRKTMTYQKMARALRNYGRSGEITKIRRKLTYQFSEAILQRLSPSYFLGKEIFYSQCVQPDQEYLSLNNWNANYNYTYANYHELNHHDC
# Summary of the method: as §1
# ELF4 = ELF4 (Homo sapiens, UniProt Q99607 1-663); conditions: protein: recombinant; tags: N-terminal GST; dsDNA, one strand shown
# Chain of ELF4 (Q99607 whole entry): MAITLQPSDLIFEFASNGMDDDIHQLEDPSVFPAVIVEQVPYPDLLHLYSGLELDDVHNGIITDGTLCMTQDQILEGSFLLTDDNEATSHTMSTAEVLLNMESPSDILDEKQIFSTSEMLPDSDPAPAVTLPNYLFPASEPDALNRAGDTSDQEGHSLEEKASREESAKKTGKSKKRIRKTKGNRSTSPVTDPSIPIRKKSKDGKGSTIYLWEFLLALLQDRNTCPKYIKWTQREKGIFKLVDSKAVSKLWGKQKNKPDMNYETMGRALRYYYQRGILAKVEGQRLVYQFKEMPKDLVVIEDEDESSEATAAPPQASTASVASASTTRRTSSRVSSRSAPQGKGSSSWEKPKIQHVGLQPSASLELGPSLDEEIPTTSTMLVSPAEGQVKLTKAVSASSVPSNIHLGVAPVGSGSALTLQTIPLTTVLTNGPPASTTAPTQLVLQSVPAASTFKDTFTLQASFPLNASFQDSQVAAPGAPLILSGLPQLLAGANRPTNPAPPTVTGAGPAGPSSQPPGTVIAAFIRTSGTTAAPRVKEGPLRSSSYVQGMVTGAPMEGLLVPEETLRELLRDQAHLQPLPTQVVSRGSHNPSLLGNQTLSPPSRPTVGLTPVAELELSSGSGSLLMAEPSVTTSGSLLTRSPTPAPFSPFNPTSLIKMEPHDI
# Summary of the method: as §1
# ELK4 = biological target: T3, ELK4 (Homo sapiens, UniProt P28324-2 1-405); conditions: protein: recombinant; tags: N-terminal GST; dsDNA, one strand shown
# T3 sequence: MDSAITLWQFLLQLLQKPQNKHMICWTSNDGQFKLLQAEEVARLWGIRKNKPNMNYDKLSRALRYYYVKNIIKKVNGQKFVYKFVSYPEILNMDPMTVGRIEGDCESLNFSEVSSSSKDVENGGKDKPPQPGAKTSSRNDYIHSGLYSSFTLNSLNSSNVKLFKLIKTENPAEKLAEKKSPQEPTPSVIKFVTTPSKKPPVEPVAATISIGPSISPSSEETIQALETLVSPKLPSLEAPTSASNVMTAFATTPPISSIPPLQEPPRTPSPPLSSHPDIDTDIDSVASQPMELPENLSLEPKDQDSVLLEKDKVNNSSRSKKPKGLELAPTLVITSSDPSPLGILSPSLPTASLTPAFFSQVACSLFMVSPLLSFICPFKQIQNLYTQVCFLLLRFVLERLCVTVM
# Summary of the method: as §1
# ETV2 = biological target: T4, ETV2 (Homo sapiens, UniProt O00321 1-342); conditions: protein: recombinant; tags: N-terminal GST; dsDNA, one strand shown
# T4 sequence: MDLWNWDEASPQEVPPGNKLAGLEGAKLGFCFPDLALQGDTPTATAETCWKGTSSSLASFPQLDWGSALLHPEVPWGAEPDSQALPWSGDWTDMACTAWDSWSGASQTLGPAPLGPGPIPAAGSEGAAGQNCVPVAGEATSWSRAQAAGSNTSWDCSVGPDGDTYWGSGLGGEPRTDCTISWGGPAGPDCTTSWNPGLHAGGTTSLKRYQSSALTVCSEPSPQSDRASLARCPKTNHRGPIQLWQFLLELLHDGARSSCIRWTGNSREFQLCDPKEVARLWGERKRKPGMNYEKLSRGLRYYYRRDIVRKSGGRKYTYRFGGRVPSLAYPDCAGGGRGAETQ
# Summary of the method: as §1
# ELF3 = biological target: T5, ELF3 (Homo sapiens, UniProt P78545 1-371); conditions: protein: recombinant; tags: N-terminal GST; dsDNA, one strand shown
# T5 sequence: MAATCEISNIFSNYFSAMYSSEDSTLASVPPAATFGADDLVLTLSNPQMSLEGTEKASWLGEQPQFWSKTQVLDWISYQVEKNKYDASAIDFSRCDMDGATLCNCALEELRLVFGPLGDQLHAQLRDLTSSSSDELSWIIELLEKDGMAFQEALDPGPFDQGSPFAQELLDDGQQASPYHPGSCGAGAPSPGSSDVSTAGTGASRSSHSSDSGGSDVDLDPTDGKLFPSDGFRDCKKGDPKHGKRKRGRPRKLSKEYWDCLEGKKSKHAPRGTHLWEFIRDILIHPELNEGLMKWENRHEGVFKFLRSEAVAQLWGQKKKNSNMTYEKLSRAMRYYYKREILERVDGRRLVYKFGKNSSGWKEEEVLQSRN
# Summary of the method: as §1
# CRX = CRX (Homo sapiens, UniProt O43186 1-299); conditions: protein: recombinant; tags: N-terminal GST; dsDNA, one strand shown
# Chain of CRX (O43186 whole entry): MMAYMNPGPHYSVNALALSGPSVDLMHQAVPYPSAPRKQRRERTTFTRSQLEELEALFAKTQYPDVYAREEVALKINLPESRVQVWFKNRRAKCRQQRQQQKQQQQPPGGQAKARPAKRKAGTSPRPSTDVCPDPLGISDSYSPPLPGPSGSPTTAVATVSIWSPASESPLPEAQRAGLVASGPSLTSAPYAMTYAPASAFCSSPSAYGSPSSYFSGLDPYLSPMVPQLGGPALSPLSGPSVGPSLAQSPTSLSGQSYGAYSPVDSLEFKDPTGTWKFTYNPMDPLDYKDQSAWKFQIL
# Summary of the method: as §1
# ETV1 = ETV1 (Homo sapiens, UniProt P50549 1-477); conditions: protein: recombinant; tags: N-terminal GST; dsDNA, one strand shown
# Chain of ETV1 (P50549 whole entry): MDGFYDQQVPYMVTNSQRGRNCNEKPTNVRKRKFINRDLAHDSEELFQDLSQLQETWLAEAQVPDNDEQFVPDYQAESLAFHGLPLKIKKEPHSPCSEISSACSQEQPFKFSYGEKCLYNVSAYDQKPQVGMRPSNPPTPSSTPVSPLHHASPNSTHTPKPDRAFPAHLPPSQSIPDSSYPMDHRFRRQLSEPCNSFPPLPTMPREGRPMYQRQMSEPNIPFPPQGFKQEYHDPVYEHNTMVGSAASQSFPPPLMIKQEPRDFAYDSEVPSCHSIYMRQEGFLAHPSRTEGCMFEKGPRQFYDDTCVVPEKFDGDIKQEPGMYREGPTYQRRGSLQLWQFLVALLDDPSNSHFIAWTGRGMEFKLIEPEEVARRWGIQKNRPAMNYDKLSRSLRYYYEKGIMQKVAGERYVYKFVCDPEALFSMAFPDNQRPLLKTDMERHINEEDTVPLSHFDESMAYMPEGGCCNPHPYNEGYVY
# Summary of the method: as §1
# ERF = biological target: T6, ERF (Homo sapiens, UniProt P50548 1-548); conditions: protein: recombinant; tags: N-terminal GST; dsDNA, one strand shown
# T6 sequence: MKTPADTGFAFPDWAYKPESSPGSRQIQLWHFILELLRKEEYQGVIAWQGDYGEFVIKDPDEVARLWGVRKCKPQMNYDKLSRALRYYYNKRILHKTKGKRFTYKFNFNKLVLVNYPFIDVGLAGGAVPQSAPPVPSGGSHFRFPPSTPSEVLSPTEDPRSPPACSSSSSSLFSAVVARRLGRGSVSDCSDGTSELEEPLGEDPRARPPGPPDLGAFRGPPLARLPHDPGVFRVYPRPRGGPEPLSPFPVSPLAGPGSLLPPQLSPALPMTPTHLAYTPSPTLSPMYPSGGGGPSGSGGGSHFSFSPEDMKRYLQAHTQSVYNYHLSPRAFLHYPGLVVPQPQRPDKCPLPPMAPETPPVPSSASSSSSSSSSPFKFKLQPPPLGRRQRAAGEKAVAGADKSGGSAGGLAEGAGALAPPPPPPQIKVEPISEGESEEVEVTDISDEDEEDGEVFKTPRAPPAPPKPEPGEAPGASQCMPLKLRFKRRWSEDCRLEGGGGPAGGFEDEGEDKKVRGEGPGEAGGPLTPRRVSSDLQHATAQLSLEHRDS
# Summary of the method: as §1
# ETV3L = biological target: T7, ETV3L (Homo sapiens, UniProt Q6ZN32 1-361); conditions: protein: recombinant; tags: N-terminal GST; dsDNA, one strand shown
# T7 sequence: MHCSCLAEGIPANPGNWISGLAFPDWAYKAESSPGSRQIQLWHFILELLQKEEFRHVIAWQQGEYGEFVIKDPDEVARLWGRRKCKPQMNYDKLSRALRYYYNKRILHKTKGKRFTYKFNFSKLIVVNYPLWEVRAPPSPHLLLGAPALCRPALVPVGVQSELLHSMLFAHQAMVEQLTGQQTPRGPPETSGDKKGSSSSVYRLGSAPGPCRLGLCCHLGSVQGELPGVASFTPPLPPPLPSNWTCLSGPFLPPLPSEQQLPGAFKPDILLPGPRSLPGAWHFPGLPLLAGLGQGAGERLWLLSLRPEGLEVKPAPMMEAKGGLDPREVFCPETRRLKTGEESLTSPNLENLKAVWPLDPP
# Summary of the method: as §1
# ETS2 = biological target: T8, ETS2 (Homo sapiens, UniProt P15036 1-469); conditions: protein: recombinant; tags: N-terminal GST; dsDNA, one strand shown
# T8 sequence: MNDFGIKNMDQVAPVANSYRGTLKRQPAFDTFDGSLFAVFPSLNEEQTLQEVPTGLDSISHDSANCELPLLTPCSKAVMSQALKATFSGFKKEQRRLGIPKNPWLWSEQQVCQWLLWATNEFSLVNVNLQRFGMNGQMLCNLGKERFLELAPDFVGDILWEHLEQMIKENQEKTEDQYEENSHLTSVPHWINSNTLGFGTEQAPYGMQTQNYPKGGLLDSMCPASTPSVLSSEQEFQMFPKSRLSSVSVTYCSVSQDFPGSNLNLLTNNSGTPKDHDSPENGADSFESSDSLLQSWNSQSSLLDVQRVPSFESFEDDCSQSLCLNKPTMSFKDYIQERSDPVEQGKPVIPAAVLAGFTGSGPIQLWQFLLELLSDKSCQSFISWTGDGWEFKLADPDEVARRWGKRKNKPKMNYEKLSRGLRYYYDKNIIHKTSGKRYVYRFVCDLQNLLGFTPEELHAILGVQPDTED
# Summary of the method: as §1
# SPDEF = biological target: T9, SPDEF (Homo sapiens, UniProt O95238 1-335); conditions: protein: recombinant; tags: N-terminal GST; dsDNA, one strand shown
# T9 sequence: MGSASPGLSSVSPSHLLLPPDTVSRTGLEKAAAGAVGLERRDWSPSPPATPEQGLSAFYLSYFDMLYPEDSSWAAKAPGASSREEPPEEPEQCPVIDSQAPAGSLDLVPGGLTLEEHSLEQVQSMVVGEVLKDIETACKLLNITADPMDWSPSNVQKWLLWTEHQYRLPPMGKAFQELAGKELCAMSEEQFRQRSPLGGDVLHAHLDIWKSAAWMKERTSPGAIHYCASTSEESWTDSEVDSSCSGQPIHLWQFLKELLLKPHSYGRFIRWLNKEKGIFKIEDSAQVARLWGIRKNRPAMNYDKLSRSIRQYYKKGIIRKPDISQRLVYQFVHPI
# Summary of the method: as §1
# ETV7 = biological target: T10, ETV7 (Homo sapiens, UniProt Q9Y603 1-341); conditions: protein: recombinant; tags: N-terminal GST; dsDNA, one strand shown
# T10 sequence: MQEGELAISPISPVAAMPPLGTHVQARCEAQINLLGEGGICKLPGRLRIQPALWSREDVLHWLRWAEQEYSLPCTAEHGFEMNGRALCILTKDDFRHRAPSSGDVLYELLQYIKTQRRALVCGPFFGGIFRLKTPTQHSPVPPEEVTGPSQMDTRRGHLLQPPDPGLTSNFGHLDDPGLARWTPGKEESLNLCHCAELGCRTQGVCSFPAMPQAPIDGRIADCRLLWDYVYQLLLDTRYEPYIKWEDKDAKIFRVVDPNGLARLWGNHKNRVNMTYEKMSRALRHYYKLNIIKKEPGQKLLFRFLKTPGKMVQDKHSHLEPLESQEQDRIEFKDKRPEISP
# Summary of the method: as §1
# ELF5 = biological target: T11, ELF5 (Homo sapiens, UniProt Q9UKW6-2 1-255); conditions: protein: recombinant; tags: N-terminal GST; dsDNA, one strand shown
# T11 sequence: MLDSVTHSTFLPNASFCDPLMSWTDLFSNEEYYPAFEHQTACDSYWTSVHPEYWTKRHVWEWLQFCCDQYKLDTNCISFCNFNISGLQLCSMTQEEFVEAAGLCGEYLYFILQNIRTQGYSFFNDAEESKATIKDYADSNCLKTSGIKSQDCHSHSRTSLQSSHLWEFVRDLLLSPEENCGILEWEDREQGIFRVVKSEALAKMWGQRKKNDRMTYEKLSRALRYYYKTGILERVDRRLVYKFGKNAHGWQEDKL
# Summary of the method: as §1
# ETV3 = biological target: T12, ETV3 (Homo sapiens, UniProt P41162-2 1-143); conditions: protein: recombinant; tags: N-terminal GST; dsDNA, one strand shown
# T12 sequence: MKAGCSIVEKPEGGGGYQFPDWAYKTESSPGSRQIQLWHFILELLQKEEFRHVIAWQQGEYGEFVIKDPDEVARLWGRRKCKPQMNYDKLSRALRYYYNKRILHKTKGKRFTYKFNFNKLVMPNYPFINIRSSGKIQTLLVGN
# Summary of the method: as §1
# ETV6 = ETV6 (Homo sapiens, UniProt P41212 1-452); conditions: protein: recombinant; tags: N-terminal GST; dsDNA, one strand shown
# Chain of ETV6 (P41212 whole entry): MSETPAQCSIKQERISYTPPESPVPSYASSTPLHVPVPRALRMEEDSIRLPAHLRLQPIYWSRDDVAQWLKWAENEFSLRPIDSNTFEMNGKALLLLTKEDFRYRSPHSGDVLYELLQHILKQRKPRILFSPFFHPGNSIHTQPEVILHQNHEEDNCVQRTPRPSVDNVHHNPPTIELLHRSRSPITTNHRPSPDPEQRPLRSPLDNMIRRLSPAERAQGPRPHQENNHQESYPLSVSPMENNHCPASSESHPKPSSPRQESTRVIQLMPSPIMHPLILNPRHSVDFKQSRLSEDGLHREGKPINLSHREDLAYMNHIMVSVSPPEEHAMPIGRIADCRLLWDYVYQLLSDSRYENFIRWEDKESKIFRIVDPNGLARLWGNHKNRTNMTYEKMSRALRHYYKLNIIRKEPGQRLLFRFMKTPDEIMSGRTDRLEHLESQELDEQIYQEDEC
# Summary of the method: as §1
sequence,measurement,setting,value
TTGATC,binding signal,FEV,"1.17 fold enrichment (6-mer frequency, TF over GST control)"
same,binding signal,ETV5,"1.26 fold enrichment (6-mer frequency, TF over GST control)"
same,binding signal,HSF1,"1.48 fold enrichment (6-mer frequency, TF over GST control)"
same,binding signal,SPIC,"1.25 fold enrichment (6-mer frequency, TF over GST control)"
same,binding signal,ELF4,"1.14 fold enrichment (6-mer frequency, TF over GST control)"
same,binding signal,ELK4,"1.14 fold enrichment (6-mer frequency, TF over GST control)"
same,binding signal,ETV2,"1.09 fold enrichment (6-mer frequency, TF over GST control)"
same,binding signal,ELF3,"1.01 fold enrichment (6-mer frequency, TF over GST control)"
same,binding signal,CRX,"1.71 fold enrichment (6-mer frequency, TF over GST control)"
same,binding signal,ETV1,"1.15 fold enrichment (6-mer frequency, TF over GST control)"
same,binding signal,ERF,"1.23 fold enrichment (6-mer frequency, TF over GST control)"
same,binding signal,ETV3L,"1.2 fold enrichment (6-mer frequency, TF over GST control)"
same,binding signal,ETS2,"1.1 fold enrichment (6-mer frequency, TF over GST control)"
same,binding signal,SPDEF,"1.24 fold enrichment (6-mer frequency, TF over GST control)"
same,binding signal,ETV7,"1.08 fold enrichment (6-mer frequency, TF over GST control)"
same,binding signal,ELF5,"1.21 fold enrichment (6-mer frequency, TF over GST control)"
same,binding signal,ETV3,"1.26 fold enrichment (6-mer frequency, TF over GST control)"
same,binding signal,ETV6,"1.09 fold enrichment (6-mer frequency, TF over GST control)"
